# Data taken from PubChem BioAssay (Tox21).
# Active and inactive are the calls of the source. A call without a number means that no potency is given here. Unless noted, calls follow the shape of the dose curve; as a rule, active = well fitted curve in the direction sought with a large enough effect in the repeat runs; inconclusive = weak or mixed curves; inactive = no such curve, though single readings can be large; an effect the other way counts as inactive or inconclusive.
# Experiments:
# [1] = qHTS assay to test for compound auto fluorescence at 535 nm (green) in HEK293 cells (AID 720680)
# [2] = qHTS assay to test for compound auto fluorescence at 460 nm (blue) in HEK293 cell free culture (AID 720681)
# In short: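 Compounds were added to cell-free DMEM with 10% FBS and fluorescence read directly. The blue channel used 405 nm excitation and 460 nm emission, with triamterene as the reference fluorophore.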
# [3] = qHTS assay to test for compound auto fluorescence at 535 nm (green) in HEK293 cell free culture (AID 720682)
# In short: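 Read-out: 485/535 nm fluorescence intensity, calibrated against fluorescein. Medium only (DMEM + 10% FBS, no cells); test compound or DMSO vehicle added by pintool before plate reading.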
# [4] = qHTS assay to test for compound auto fluorescence at 590 nm (red) in HEK293 cell free culture (AID 720683)
# In short: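 Cell-free wells of DMEM with 10% FBS received compound, and intrinsic fluorescence was read at excitation/emission 540/590 nm. Values expressed as equivalence to Rose Bengal sodium.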
# [5] = qHTS assay to test for compound auto fluorescence at 590 nm (red) in HepG2 cell free culture (AID 720684)
# In short: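 Compounds are added to culture medium (MEM, 10% FBS) lacking cells, then fluorescence is read at excitation 540 nm, emission 590 nm, with Rose Bengal sodium as the equivalency standard.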
# [6] = qHTS assay to test for compound auto fluorescence at 460 nm (blue) in HepG2 cell free culture (AID 720685)
# In short: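 Compound (23 nL) or DMSO pinned into cell-free MEM with 10% FBS; blue fluorescence read at 405/460 nm excitation/emission, expressed as auto-fluorescence equivalency to triamterene.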
# [7] = qHTS assay to test for compound auto fluorescence at 535 nm (green) in HepG2 cell free culture (AID 720686)
# [8] = qHTS assay to test for compound auto fluorescence at 460 nm (blue) in HepG2 cells (AID 720687)
# In short: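 HepG2 cells in MEM with 10% FBS, attached overnight at 37 C, were exposed to compound or DMSO for 1 hr at 37 C, 5% CO2. Blue fluorescence was read at 405/460 nm, with triamterene as reference fluorophore.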
# [9] = target: Glucocorticoid receptor (Homo sapiens) (UniProt P04150); assay: qHTS assay to identify small molecule agonists of the glucocorticoid receptor (GR) signaling pathway (AID 720691; active = well fitted activation curve with a large enough effect in the signal ratio in the repeat runs, not every such curve was filed as active; inconclusive = weak or mixed curves, or effect the other way; inactive = no such curve, though single readings can be large or run the other way; the % refers to the signal ratio; also: potency is read from the fitted curve at half-maximal effect); settings: GR-bla HeLa, beta-lactamase reporter ratio, 18 h; activation: at 62.4 µM (top of the series)
# In short: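 qHTS in GR-bla HeLa cells: 4 h settling at 37 C/5% CO2, 18 h compound incubation at 37 C, 2 h LiveBLAzer B/G FRET substrate at room temperature, fluorescence intensity measured.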
# [10] = qHTS assay to identify small molecule antagonists of the glucocorticoid receptor (GR) signaling pathway - cell viability counter screen (AID 720693); also: nearly all actives have a fitted effect of over 55% in size
# [11] = qHTS assay for identifying genotoxic compounds that show differential cytotoxicity against isogenic chicken DT40 cell lines with known DNA damage response pathways - Rev3 mutant cell line (AID 743014); also: nearly all actives have a fitted effect of over 55% in size; also: potency is read from the fitted curve at half-maximal effect
# [12] = qHTS assay for identifying genotoxic compounds that show differential cytotoxicity against isogenic chicken DT40 cell lines with known DNA damage response pathways - Rad54/Ku70 mutant cell line (AID 743015); also: nearly all actives have a fitted effect of over 60% in size; also: potency is read from the fitted curve at half-maximal effect
# [13] = qHTS assay to identify small molecule antagonists of the androgen receptor (AR) signaling pathway using the MDA cell line - cell viability counter screen (AID 743041; also: nearly all actives have a fitted effect of over 45% in size)
# In short: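 Same-well cytotoxicity was assessed by CellTiter-Fluor in MDA-kb2 AR-luc cells after 16 h of compound treatment under R1881 agonism.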
# [14] = qHTS assay for identifying genotoxic compounds that show differential cytotoxicity against isogenic chicken DT40 cell lines with known DNA damage response pathways - wild type cell line (AID 743012); also: nearly all actives have a fitted effect of over 60% in size; also: potency is read from the fitted curve at half-maximal effect
# In short: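 First, wild type DT40 cells were plated at 300 per well and equilibrated about 0.5 h at 37 C/5% CO2. Next, compounds in DMSO were added and exposure lasted 40 h. Finally, CellTiter-Glo was added for 30 min at room temperature and luminescence recorded.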
# [15] = qHTS assay to identify small molecule antagonists of the androgen receptor (AR) signaling pathway - cell viability counter screen (AID 743033; also: nearly all actives have a fitted effect of over 45% in size)
# [16] = target: Androgen receptor (Homo sapiens) (UniProt P10275); assay: qHTS assay to identify small molecule antagonists of the androgen receptor (AR) signaling pathway (AID 743035; active = well fitted inhibition curve with a large enough effect in the signal ratio in the repeat runs, not every such curve was filed as active; inconclusive = weak or mixed curves, or effect the other way; inactive = no such curve, though single readings can be large or run the other way; the % refers to the signal ratio)
# In short: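 Beta-lactamase FRET read (2 h RT incubation with LiveBLAzer B/G) following 16 h of compound plus R1881 treatment of AR-UAS-bla HEK293 cells, which had been pre-incubated 4 h at 37C.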
# [17] = target: Androgen receptor (Homo sapiens) (UniProt P10275); assay: qHTS assay to identify small molecule agonists of the androgen receptor (AR) signaling pathway (AID 743036; active = well fitted activation curve with a large enough effect in the signal ratio in the repeat runs, with a control signal flat, not every such curve was filed as active; inconclusive = weak or mixed curves, or effect the other way; inactive = no such curve, though single readings can be large or run the other way; the % refers to the signal ratio)
# In short: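 HEK293 cells stably carrying a UAS-driven beta-lactamase reporter (GeneBLAzer AR-UAS-bla-GripTite) were plated at 2,000 cells/well, rested 4 h at 37C, then exposed to compounds in DMSO for 16 h. LiveBLAzer B/G FRET substrate was added for 2 h at room temperature; fluorescence read.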
# [18] = target: Androgen receptor (Homo sapiens) (UniProt P10275); assay: qHTS assay to identify small molecule agonists of the androgen receptor (AR) signaling pathway using the MDA cell line (AID 743040; also: nearly all actives have a fitted effect of over 20% in size)
# In short: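 Human breast carcinoma MDA-kb2 reporter cells (MMTV-luc, AR/GR elements) were treated for 16 h at 37C in 0% CO2 following a 5 h settling period. Signal was quantified by ONE-Glo luminescence.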
# [19] = target: Androgen receptor (Homo sapiens) (UniProt P10275); assay: qHTS assay to identify small molecule antagonists of the androgen receptor (AR) signaling pathway using the MDA cell line (AID 743042; also: nearly all actives have a fitted effect of over 55% in size)
# In short: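 MDA-kb2 breast carcinoma cells carrying MMTV-luciferase (AR/GR responsive) were co-treated with compounds and the agonist R1881 for 16 h at 37C. Inhibition read as ONE-Glo luminescence; CellTiter-Fluor fluorescence measured in parallel for cytotoxicity.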
# Androgen receptor (Homo sapiens), sequence (P10275 whole entry, looked up): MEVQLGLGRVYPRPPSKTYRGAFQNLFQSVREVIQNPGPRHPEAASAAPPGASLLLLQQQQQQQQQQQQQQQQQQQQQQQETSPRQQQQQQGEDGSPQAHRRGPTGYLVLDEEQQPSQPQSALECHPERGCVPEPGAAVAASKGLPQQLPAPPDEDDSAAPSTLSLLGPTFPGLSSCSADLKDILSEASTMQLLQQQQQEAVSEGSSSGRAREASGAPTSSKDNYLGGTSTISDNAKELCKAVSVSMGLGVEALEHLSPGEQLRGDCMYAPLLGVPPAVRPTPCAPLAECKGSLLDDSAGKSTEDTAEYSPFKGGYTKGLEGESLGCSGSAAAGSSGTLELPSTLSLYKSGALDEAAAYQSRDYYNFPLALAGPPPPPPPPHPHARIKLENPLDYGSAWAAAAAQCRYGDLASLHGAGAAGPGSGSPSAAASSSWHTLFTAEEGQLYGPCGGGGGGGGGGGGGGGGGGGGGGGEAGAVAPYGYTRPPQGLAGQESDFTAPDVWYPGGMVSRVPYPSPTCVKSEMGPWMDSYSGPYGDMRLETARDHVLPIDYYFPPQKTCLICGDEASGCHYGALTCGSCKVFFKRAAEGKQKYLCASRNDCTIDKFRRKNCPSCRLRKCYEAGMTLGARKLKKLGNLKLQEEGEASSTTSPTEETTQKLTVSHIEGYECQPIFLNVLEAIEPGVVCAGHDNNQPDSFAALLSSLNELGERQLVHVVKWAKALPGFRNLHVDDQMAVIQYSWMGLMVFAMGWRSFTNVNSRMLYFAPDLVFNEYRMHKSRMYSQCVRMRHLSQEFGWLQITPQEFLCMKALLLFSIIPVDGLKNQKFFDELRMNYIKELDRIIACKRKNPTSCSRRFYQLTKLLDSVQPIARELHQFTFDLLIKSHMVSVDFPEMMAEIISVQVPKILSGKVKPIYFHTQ
# Glucocorticoid receptor (Homo sapiens), sequence (P04150 whole entry, looked up): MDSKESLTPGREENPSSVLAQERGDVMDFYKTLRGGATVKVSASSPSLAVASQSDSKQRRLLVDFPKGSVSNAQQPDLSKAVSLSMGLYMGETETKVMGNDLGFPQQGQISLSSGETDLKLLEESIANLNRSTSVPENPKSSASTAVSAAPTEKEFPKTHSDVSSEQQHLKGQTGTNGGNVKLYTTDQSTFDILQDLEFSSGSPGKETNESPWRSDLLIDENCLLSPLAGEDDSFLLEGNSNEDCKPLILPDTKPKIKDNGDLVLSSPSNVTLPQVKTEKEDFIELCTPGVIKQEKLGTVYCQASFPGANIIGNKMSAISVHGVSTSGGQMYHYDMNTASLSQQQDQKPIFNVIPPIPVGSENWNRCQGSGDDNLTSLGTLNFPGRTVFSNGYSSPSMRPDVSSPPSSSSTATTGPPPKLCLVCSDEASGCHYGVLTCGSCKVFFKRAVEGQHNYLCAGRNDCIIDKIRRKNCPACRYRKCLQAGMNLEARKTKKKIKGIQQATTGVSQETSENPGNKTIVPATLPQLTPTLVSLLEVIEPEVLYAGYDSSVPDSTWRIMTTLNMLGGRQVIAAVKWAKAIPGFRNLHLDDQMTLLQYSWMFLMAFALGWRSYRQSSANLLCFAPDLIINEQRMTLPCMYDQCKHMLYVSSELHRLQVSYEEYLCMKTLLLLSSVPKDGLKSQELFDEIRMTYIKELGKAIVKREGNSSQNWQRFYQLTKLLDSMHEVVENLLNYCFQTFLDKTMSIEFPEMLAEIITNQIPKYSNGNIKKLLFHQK
Structure (SMILES),Potency [1],Potency [2],Potency [3],Potency [4],Potency [5],outcome [6],Potency [7],outcome [8],Potency [9],Potency [10],Potency [11],Potency [12],Potency [13],Potency [14],Potency [15],Potency [16],Potency [17],Potency [18],Potency [19]
Cc1cc(-n2c(=O)[nH]c(=O)n(C)c2=O)ccc1Oc1ccc(S(=O)(=O)C(F)(F)F)cc1,inactive,inactive,inactive,inactive,inactive,inactive,inactive,inactive,inactive,inactive,26.6 µM (active),26.6 µM (active),inactive,–,–,–,–,–,–
N[C@@H](C(=O)N[C@@H]1C(=O)N2C(C(=O)O)=C(Cl)CC[C@H]12)c1ccccc1,inactive,inactive,inactive,inactive,inactive,inactive,inactive,inactive,21.3 µM (active),inactive,inactive,inactive,inactive,–,–,–,–,–,–
CCCC(=O)O[C@]1(C(=O)COC(C)=O)CC[C@H]2[C@@H]3C[C@H](F)C4=CC(=O)C=C[C@]4(C)[C@@]3(F)[C@@H](O)C[C@@]21C,inactive,inactive,inactive,inactive,inactive,inactive,inactive,inactive,0.0043 µM [inconclusive] (active),inactive,–,29.8 µM (active),inactive,26.6 µM (active),inactive,–,–,–,–
CCCCC/C=C\CCC(=O)N[C@H]1[C@H](Oc2c3cc4cc2Oc2ccc(cc2Cl)[C@@H](O[C@@H]2O[C@H](CO)[C@@H](O)[C@H](O)[C@H]2NC(C)=O)[C@@H]2NC(=O)[C@H](NC(=O)[C@@H]4NC(=O)[C@H]4NC(=O)[C@@H](Cc5ccc(c(Cl)c5)O3)NC(=O)[C@H](N)c3ccc(O)c(c3)Oc3cc(O)cc4c3)c3ccc(O)c(c3)-c3c(O[C@H]4O[C@H](CO)[C@@H](O)[C@H](O)[C@@H]4O)cc(O)cc3[C@@H](C(=O)O)NC2=O)O[C@H](CO)[C@@H](O)[C@@H]1O,inactive,inactive,inactive,inactive,inactive,inactive,inactive,inactive,inactive,inactive,–,inactive,inactive,inactive,inactive,–,–,–,–
CC(=O)O[C@H]1CC[C@@]2(C)C(=CC[C@@H]3[C@@H]2CC[C@]2(C)C(c4cccnc4)=CC[C@@H]32)C1,inactive,inactive,inactive,inactive,inactive,inactive,inactive,inactive,inactive,inactive,–,–,inactive,5.31 µM (active),inactive,inactive,inactive,inactive,inactive
